ChEMBL document CHEMBL1961873, “Compounds: GSK PKIS; Assays: Nanosyn kinase panel” (2012)

Experiments:
[1] = biological target: Protein kinase C gamma type (Homo sapiens) (UniProt P05129); settings: at 1 µM;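 further: each value is an averaged percent inhibition of the enzyme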
[2] = biological target: T1, Protein kinase C iota type (Homo sapiens) (UniProt P41743); settings: at 0.1 µM
T1 sequence (whole entry): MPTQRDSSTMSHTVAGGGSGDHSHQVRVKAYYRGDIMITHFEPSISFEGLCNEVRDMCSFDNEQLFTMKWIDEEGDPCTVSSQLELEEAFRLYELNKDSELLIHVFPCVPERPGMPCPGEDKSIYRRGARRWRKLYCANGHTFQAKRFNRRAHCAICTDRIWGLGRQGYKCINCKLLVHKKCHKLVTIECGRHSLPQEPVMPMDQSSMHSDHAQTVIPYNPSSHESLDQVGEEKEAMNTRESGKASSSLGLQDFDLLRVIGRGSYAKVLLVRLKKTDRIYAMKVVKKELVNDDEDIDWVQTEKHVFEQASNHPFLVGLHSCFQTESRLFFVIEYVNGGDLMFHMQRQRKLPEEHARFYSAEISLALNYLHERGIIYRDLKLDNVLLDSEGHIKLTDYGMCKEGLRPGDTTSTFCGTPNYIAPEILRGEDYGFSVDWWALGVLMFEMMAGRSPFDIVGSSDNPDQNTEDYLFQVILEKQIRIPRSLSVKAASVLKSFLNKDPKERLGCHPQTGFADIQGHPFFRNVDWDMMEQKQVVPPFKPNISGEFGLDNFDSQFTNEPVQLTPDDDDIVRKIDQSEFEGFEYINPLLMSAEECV

[3] = biological target: T1, Protein kinase C iota type (Homo sapiens); settings: at 1 µM
[4] = biological target: Protein kinase C theta type (Homo sapiens) (UniProt Q04759); settings: at 0.1 µM
[5] = biological target: Protein kinase C theta type (Homo sapiens) (UniProt Q04759); settings: at 1 µM
[6] = biological target: Protein kinase C beta type (Homo sapiens) (UniProt P05771); settings: at 0.1 µM
[7] = biological target: Protein kinase C beta type (Homo sapiens) (UniProt P05771); settings: at 1 µM
[8] = biological target: T2, Serine/threonine-protein kinase D1 (Homo sapiens) (UniProt Q15139); settings: at 0.1 µM
T2 sequence (whole entry): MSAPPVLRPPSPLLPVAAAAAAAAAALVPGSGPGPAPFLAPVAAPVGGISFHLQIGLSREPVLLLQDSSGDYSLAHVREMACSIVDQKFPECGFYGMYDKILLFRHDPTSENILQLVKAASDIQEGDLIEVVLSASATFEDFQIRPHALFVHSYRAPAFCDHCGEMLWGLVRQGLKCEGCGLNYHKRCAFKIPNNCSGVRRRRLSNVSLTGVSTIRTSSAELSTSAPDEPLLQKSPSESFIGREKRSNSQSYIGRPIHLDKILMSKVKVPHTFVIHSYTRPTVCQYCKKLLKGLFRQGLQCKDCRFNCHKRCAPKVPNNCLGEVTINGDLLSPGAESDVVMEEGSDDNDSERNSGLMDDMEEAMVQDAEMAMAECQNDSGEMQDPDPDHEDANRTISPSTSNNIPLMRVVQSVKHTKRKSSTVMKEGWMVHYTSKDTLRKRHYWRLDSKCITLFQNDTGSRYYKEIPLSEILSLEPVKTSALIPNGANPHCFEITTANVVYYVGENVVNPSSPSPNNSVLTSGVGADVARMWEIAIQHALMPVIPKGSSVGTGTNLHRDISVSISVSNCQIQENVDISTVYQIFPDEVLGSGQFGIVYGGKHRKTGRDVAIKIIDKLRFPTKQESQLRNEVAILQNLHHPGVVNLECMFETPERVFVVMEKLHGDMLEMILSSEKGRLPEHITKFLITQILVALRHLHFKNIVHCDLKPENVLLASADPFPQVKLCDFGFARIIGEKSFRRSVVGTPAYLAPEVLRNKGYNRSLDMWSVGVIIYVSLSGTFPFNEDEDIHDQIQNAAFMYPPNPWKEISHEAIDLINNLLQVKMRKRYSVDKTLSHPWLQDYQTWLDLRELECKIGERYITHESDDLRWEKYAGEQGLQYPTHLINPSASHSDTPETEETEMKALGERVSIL

[9] = biological target: T2, Serine/threonine-protein kinase D1 (Homo sapiens); settings: at 1 µM
[10] = biological target: T3, Serine/threonine-protein kinase D2 (Homo sapiens) (UniProt Q9BZL6); settings: at 0.1 µM
T3 sequence (whole entry): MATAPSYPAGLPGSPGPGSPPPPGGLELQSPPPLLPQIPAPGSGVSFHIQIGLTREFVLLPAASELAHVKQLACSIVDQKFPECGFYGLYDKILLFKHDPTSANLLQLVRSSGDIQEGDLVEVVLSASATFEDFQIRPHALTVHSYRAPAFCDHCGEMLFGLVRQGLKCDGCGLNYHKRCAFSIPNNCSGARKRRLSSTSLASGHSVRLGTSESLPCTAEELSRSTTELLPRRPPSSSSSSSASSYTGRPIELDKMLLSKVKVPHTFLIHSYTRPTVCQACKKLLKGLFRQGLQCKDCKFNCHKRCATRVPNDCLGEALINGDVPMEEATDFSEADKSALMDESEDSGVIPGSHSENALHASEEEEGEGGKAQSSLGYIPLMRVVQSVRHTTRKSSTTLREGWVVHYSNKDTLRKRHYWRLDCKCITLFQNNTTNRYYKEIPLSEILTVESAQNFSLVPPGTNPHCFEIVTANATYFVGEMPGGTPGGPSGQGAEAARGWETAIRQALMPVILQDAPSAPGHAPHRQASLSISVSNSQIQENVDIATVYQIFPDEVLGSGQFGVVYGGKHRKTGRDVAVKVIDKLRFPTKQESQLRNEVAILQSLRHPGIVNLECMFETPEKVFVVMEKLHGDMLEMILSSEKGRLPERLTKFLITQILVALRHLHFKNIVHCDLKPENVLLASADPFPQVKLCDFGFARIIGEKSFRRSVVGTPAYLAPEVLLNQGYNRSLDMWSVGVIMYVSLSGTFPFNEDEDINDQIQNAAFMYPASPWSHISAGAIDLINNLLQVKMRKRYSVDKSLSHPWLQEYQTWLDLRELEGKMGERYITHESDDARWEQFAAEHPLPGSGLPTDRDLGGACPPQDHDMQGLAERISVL

[11] = biological target: T3, Serine/threonine-protein kinase D2 (Homo sapiens); settings: at 1 µM
[12] = biological target: T4, Serine/threonine-protein kinase D3 (Homo sapiens) (UniProt O94806); settings: at 0.1 µM
T4 sequence (whole entry): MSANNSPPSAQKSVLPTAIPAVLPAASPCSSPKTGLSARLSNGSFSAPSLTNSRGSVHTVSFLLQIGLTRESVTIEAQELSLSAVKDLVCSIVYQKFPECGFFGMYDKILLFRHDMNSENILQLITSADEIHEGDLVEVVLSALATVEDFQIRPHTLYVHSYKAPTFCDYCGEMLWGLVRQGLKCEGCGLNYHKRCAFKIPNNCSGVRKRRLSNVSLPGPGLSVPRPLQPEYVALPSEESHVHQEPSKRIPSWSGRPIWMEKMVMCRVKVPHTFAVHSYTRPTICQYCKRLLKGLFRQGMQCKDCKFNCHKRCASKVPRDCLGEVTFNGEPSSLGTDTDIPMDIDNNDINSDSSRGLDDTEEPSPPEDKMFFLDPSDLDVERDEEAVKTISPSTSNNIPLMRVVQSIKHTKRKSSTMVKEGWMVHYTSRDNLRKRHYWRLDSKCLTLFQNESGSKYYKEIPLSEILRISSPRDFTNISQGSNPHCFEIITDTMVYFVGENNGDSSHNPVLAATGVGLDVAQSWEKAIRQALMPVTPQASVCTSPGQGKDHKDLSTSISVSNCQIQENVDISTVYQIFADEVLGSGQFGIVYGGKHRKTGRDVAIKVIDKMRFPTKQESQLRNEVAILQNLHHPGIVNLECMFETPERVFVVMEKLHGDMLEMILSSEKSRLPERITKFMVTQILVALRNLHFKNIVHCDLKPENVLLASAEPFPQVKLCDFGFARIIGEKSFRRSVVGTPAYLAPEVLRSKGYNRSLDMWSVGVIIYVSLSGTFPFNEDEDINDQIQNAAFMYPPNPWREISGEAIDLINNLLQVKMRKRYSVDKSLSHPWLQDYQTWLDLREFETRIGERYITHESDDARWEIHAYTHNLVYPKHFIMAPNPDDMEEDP

[13] = biological target: T4, Serine/threonine-protein kinase D3 (Homo sapiens); settings: at 1 µM
[14] = biological target: T5, cGMP-dependent protein kinase 1 (Homo sapiens) (UniProt Q13976); settings: at 0.1 µM
T5 sequence (whole entry): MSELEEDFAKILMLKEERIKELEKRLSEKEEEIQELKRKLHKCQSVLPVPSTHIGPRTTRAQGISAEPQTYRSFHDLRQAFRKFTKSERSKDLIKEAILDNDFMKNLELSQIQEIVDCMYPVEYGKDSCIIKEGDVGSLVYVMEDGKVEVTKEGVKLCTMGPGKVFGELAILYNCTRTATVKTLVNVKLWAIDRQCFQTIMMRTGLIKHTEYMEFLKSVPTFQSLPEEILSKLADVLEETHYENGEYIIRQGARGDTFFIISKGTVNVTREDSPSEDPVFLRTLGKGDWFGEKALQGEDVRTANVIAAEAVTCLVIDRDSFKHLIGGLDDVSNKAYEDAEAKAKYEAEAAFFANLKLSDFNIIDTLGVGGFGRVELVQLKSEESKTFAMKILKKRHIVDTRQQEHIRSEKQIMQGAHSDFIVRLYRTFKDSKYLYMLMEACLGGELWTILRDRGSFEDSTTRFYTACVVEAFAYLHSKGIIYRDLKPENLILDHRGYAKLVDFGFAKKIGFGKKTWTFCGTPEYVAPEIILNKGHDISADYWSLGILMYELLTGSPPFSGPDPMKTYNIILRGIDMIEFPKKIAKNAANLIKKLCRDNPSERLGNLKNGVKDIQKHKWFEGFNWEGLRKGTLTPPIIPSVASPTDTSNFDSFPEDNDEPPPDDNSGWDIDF

[15] = biological target: T5, cGMP-dependent protein kinase 1 (Homo sapiens); settings: at 1 µM
[16] = biological target: T6, cGMP-dependent protein kinase 2 (Homo sapiens) (UniProt Q13237); settings: at 0.1 µM
T6 sequence (whole entry): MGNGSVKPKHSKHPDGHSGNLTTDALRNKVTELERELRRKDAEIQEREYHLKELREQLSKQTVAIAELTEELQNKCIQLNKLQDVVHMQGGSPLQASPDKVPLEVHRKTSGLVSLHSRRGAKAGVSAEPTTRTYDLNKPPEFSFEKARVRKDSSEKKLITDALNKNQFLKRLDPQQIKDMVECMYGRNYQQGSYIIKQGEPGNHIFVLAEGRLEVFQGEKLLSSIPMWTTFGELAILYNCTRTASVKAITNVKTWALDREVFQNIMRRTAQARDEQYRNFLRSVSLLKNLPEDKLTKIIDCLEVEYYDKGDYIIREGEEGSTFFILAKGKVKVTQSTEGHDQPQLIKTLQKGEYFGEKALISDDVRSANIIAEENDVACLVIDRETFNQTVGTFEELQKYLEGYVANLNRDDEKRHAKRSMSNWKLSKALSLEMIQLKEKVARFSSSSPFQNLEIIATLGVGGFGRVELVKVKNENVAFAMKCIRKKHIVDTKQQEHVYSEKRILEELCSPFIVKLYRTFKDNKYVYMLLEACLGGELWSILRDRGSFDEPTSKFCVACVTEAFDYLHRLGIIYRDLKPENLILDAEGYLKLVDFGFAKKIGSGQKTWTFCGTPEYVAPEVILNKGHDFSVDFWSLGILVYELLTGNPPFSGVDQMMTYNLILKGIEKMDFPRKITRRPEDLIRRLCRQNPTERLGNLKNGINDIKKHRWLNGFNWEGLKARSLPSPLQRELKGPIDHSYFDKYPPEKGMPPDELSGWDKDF

[17] = biological target: T6, cGMP-dependent protein kinase 2 (Homo sapiens); settings: at 1 µM
[18] = biological target: T7, cAMP-dependent protein kinase catalytic subunit PRKX (Homo sapiens) (UniProt P51817); settings: at 0.1 µM
T7 sequence (whole entry): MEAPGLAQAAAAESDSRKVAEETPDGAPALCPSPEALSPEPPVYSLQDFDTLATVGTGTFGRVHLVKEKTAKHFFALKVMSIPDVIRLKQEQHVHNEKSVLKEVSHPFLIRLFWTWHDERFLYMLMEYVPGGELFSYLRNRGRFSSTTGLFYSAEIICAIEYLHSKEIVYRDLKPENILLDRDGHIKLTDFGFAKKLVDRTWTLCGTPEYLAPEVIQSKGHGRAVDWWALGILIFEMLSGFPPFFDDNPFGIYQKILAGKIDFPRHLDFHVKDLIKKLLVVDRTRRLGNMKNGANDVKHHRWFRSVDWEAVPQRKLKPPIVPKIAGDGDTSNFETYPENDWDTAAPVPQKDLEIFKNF

[19] = biological target: T7, cAMP-dependent protein kinase catalytic subunit PRKX (Homo sapiens); settings: at 1 µM
[20] = biological target: Rho-associated protein kinase 1 (Homo sapiens) (UniProt Q13464); settings: at 0.1 µM;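 further: values are mean percent inhibition of ROCK1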
Chain of Rho-associated protein kinase 1 (Homo sapiens) (Q13464 2-1354 limits assumed): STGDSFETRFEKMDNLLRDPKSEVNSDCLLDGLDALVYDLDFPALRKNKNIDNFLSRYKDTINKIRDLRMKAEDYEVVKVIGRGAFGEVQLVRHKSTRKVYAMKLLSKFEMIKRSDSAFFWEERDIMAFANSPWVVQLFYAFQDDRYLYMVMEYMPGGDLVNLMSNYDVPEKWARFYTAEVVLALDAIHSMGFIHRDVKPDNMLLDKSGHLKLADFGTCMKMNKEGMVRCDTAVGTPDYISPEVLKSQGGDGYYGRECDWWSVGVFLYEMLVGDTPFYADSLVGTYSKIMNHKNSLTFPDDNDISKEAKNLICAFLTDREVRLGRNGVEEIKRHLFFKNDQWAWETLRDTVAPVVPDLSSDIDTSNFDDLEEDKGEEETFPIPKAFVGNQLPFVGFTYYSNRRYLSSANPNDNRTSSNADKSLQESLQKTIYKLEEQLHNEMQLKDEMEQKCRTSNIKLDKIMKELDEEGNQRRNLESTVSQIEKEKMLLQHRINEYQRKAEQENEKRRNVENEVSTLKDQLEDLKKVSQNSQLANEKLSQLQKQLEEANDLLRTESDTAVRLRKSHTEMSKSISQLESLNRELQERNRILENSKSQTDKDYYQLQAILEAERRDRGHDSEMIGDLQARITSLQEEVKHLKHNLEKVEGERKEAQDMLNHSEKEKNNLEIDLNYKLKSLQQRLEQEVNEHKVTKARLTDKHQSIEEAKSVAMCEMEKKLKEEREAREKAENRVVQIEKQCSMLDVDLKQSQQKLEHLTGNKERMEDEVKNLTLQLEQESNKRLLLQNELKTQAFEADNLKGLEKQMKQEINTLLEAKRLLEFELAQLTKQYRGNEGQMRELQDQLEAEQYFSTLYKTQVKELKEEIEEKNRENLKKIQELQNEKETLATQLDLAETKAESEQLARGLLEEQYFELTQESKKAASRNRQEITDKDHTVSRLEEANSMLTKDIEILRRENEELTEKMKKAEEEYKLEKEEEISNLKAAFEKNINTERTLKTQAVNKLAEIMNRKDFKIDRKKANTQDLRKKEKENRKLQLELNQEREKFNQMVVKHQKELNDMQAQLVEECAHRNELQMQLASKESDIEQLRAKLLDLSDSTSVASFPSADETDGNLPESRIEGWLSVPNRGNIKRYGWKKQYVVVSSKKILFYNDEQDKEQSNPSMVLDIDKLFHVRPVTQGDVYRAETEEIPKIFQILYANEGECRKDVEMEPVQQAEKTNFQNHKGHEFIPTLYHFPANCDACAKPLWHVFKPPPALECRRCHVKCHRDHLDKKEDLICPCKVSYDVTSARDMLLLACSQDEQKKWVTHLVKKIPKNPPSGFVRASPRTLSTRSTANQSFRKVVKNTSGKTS

Chain of Protein kinase C theta type (Homo sapiens) (Q04759 whole entry, looked up): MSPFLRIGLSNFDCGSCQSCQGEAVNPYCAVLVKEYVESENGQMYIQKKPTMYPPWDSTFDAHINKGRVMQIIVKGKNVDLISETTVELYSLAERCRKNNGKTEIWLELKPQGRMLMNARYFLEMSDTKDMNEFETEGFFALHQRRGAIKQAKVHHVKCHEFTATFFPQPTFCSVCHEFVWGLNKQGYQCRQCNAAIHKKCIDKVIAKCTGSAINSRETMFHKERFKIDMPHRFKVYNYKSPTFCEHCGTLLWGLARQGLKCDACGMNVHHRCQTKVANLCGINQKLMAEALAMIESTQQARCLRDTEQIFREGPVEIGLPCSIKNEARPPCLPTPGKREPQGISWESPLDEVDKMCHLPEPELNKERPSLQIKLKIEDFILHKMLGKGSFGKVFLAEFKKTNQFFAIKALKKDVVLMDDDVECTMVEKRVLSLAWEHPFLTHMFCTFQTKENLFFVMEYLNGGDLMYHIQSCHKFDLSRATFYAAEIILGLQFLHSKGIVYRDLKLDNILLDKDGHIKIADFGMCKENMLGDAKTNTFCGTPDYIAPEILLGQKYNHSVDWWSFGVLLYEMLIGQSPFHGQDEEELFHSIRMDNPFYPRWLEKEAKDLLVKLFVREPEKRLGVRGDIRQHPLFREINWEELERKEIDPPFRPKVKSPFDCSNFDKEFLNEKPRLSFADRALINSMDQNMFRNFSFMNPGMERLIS
Chain of Protein kinase C beta type (Homo sapiens) (P05771 2-671 limits assumed): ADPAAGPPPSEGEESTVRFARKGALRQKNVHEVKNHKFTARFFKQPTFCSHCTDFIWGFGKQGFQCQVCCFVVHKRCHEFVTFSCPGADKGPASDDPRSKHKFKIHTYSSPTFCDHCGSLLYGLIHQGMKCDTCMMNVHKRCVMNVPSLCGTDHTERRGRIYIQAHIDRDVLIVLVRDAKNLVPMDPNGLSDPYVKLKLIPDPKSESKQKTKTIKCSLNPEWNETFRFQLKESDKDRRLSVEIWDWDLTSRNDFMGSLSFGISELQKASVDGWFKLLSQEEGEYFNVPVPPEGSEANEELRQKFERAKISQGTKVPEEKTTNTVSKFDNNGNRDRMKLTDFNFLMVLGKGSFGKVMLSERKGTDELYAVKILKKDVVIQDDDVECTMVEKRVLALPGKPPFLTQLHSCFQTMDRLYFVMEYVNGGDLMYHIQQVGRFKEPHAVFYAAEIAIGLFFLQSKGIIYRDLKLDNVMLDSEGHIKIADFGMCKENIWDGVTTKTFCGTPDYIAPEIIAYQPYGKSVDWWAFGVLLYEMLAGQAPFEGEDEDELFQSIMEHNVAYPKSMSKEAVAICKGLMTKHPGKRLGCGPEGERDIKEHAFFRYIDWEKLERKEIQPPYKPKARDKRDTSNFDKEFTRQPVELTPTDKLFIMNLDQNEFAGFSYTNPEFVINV

SMILES	inhibition [1]	inhibition [2]	inhibition [3]	inhibition [4]	inhibition [5]	inhibition [6]	inhibition [7]	inhibition [8]	inhibition [9]	inhibition [10]	inhibition [11]	inhibition [12]	inhibition [13]	inhibition [14]	inhibition [15]	inhibition [16]	inhibition [17]	inhibition [18]	inhibition [19]	inhibition [20]
Cc1nn(C)c2cc(N(C)c3ccnc(Nc4cccc(S(N)(=O)=O)c4)n3)ccc12	10.3%	2.3%	3.87%	1.21%	2.49%	2.72%	6.99%	2.29%	4.44%	3.66%	4.2%	2.9%	3.56%	4.25%	6.59%	2.42%	5.81%	2.89%	5.35%	1.17%
NC(=O)c1ccc(-c2nc(-c3ccccn3)c(-c3ccc4c(c3)OCO4)[nH]2)cc1	3.47%	0.81%	-0.05%	0.77%	1.31%	1.96%	5.1%	2.47%	5.43%	2.87%	6.06%	2.14%	5.59%	0.18%	3.55%	1.83%	3.18%	1.66%	2.01%	0.07%
CCn1c(-c2nonc2N)nc2c(C#CC(C)(C)O)nc(OC[C@@H](N)c3ccccc3)cc21	45.3%	1.26%	0.8%	11.9%	52.5%	3.74%	23.1%	-0.47%	9.57%	-0.26%	8.54%	-0.8%	8.35%	17.7%	63.5%	35.9%	73.3%	78.2%	79.3%	5.46%
